Hits are enriched below; roughly 2.4% of the tested compounds scored in any of these assays.
Rpn11 inh: inhibitors of human proteasome Rpn11. 360,000 compounds, 0.59% hits. human 26S proteasome, Ub4-pepOG fluorescence polarization; 20S core pre-blocked with epoxomicin. O00487. inhibition, % at 20 µM;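 active = inhibition at 20 µM, scaled to each plate's controls, above about 33%, limit read from the data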
Target sequence (O00487 whole entry, looked up): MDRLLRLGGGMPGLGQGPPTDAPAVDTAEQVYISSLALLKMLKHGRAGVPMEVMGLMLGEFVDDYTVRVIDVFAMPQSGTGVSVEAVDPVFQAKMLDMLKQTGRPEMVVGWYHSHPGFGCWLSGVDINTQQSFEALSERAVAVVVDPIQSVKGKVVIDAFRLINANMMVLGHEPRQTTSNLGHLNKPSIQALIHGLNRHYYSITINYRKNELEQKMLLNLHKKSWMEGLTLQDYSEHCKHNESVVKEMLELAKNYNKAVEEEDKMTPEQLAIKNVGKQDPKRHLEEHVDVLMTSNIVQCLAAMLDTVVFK
NadD block: blocks S. aureus nicotinate mononucleotide adenylyltransferase | purified NadD enzyme, colorimetric absorbance read-out | inhibition, % at 20 µM | 360,000 compounds, 0.78% hits | AID 602399; in the data active = inhibition above about 26%
PP5 inh: PP5 (human) phosphatase inhibition. P53041. inhibition, % at 6.7 µM. purified PP5c, OMFP substrate fluorescence. 320,000 compounds, 0.18% hits. AID 1987;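 active = inhibition above the campaign's mean inhibition across all tested compounds plus 3 SD, cut at about 9.5% in these data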;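 also: 0% = DMSO only and 100% = 100 µM cantharidin control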
PP1 inh: PP1-alpha (human) inhibition in PP5 counter-screen. purified PP1alpha, OMFP fluorescence. 320,000 compounds, 0.9% hits. inhibition, % at 6.7 µM;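 active = inhibition above the mean inhibition of all tested compounds plus 3 SD, computed separately for each screening campaign, cut at about 15% in these data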
Target sequence (P62136 whole entry, looked up): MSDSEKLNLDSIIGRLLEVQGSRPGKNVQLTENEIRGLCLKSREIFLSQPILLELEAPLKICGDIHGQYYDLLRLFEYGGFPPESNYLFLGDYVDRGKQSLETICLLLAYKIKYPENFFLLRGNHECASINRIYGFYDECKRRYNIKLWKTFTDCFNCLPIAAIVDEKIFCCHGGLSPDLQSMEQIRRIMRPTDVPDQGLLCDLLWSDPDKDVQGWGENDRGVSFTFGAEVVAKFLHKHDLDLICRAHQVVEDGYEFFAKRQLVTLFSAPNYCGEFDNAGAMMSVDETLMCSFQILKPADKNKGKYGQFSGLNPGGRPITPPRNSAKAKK
PREPL inhibitor: human PREPL enzyme inhibition. Q4J6C6. recombinant PREPL, fluorescence polarization activity-based probe. inhibition, % at 5.96 µM. 320,000 compounds, 0.68% hits. AID 2751; in the data active = inhibition above about 43%;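 also: 0% = enzyme with DMSO and 100% = wells lacking enzyme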
Rpn11 inh conf: confirmation of human proteasome Rpn11 inhibitors. shares compounds with Rpn11 inh. purified human 26S proteasome, Ub4-pepOG fluorescence polarization; proteasome pretreated with epoxomicin. inhibition, % at 20 µM. 1,900 compounds, 29% hits. AID 602318
MMP-2 inh: MMP-2 (human) inhibition counter-screen | shares compounds with Rpn11 inh | inhibition, % at 20 µM | 1,900 compounds, 4% hits | recombinant MMP-2, FRET peptide cleavage fluorescence;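 also: human MMP-2 activated beforehand with APMA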
Thrombin FP: thrombin (bovine) inhibition counter-screen | bovine thrombin cleavage of Ub4-pepOG, fluorescence polarization | shares compounds with Rpn11 inh | 1,900 compounds, 13% hits | inhibition, % at 20 µM;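 active = mean inhibition at least 40% at 20 µM, or signal 3 deviations below plate average, so some actives read negative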;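 also: plate controls were thrombin with DMSO for no effect and buffer wells lacking thrombin for full effect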
* = called active by the depositor; / = no result given; + = active, no number. Rule as the data show it, unless noted: active = inhibition above about 40%; inactive = the rest.

SMILES | Rpn11 inh | NadD block | PP5 inh | PP1 inh | PREPL inhibitor | Rpn11 inh conf | MMP-2 inh | Thrombin FP
CC(=O)N1CCN(c2nc(-c3ccco3)c3c(c2C#N)CC(C)(C)SC3)CC1 | 11 | 18 | 2 | 2 | 0 | / | / | /
CC[C@H](C)[C@H](NC(=O)c1ccccc1)C(=O)NC(CC(=O)O)c1ccc(F)cc1 (stereo partly drawn) | 0 | -2 | 0 | 1 | -4 | / | / | /
Cc1nnc(SCc2nc3sc4c(c3c(=O)[nH]2)CCCC4)[nH]c1=O | 61* | 8 | 0 | 5 | -4 | 21 | -6 | 84*
CCCn1c(=O)c2sccc2n2c(CCCC(=O)NCC3CCCO3)nnc12 (stereo not drawn) | -4 | -4 | 1 | 0 | 14 | / | / | /
COCCCn1c2nc3ccccc3nc2c2c(=O)n(-c3ccccc3OC)cnc21 | 1 | 1 | 2 | 1 | -6 | / | / | /
O=C(COC(=O)CCNS(=O)(=O)c1ccccc1)NC1CC1 | 1 | -4 | / | / | -1 | / | / | /
O=C(CCl)NCCN1C(=O)S/C(=C\c2cccnc2)C1=O | 46* | 27 | 1 | 0 | 6 | 53* | 23 | -11
O=C(O)CSc1ncnc2nc[nH]c12 | 168* | 1 | 5 | 0 | 15 | 5 | -26 | -1
N#Cc1c(C(F)(F)F)cc(-c2ccc(Cl)c(Cl)c2)nc1SCCN1CCOCC1 | 52* | 0 | 3 | 5 | -7 | 17 | -17 | 38
CCCc1cc(C(F)(F)F)c(C#N)c(=O)[nH]1 | -3 | 4 | 1 | 2 | 6 | / | / | /
Fc1ccc(-c2cc(C(F)(F)F)n3ncnc3n2)cc1 | 0 | -2 | 3 | 1 | 1 | / | / | /
CC1(C(=O)NCc2ccccc2)CCC(=O)N1CCCn1ccnc1 (stereo not drawn) | 0 | -2 | / | / | / | / | / | /
NS(=O)(=O)c1ccc2nc(NC(=O)Nc3ccc(F)cc3)sc2c1 | 67* | -4 | 1 | 2 | 3 | 33 | 1 | 23
COc1cc(/C=C2\SC(=S)N(C(C(=O)O)c3ccccc3)C2=O)ccc1O (stereo not drawn) | 81* | 4 | -1 | -1 | -148 | 56* | -15 | 73*
NC(=O)c1ccc(OCC(F)(F)C(F)(F)C(F)(F)C(F)(F)C(F)(F)C(F)F)cc1 | 2 | 9 | 5 | 5 | 3 | / | / | /
COc1cc([N+](=O)[O-])cc(/C=N/NC(=O)c2ccc(NC(=O)c3ccc(C)cc3)cc2)c1O | 42* | 82* | / | / | / | 26 | 14 | 4
O=C(Nc1c[nH]c(=O)[nH]c1=O)c1ccc2c(c1)C(=O)N(c1cccc([N+](=O)[O-])c1)C2=O | 57* | 10 | / | / | / | 4 | -22 | 1
O=C(Nc1ccc([N+](=O)[O-])cc1)c1ccc(S(=O)(=O)N2CCCC2)cc1 | -2 | 0 | 4 | -2 | 6 | / | / | /
Fc1ccc(-c2nc3c4ccccc4ccn3c2CC2CCCCC2)cc1 | 18 | 6 | / | / | / | / | / | /
O=C(Nc1ccccc1C(=O)NCc1cccnc1)c1ccc(Cl)cc1Cl | -3 | 7 | 4 | 1 | 15 | / | / | /
CCCCCCCCCCCCCCCC[N+](C)(C)Cc1ccc(F)cc1 | 63* | 13 | / | / | / | 88* | -23 | 4
COc1ccccc1-n1cnc2c(c1=O)c1nc3ccccc3nc1n2-c1ccc(C)c(C)c1 | 54* | 2 | / | / | / | 24 | -23 | 0
CC(=O)N1CC(C)Oc2ccc(S(=O)(=O)NC(CC(=O)O)c3cc(C)ccc3C)cc21 (stereo not drawn) | -6 | -2 | -1 | 3 | 4 | / | / | /
COc1ncnc2c1ncn2CCCNCc1ccccn1 | 4 | 5 | / | / | / | / | / | /
COc1ccc2c(c1)OC[C@H]1[C@H]2N2C(=O)CNC(=O)[C@@]2(C)[C@H]1c1ccccc1 | / | / | / | / | 9 | / | / | /
SMILES | Rpn11 inh | NadD block | PP5 inh | PP1 inh | PREPL inhibitor | Rpn11 inh conf | MMP-2 inh | Thrombin FP
CCOC(=O)C1(Cc2cccc(Cl)c2)CCCN(C(=O)CCNC(C)=O)C1 (stereo not drawn) | 1 | -2 | / | / | / | / | / | /
O=C(Nc1ccc2c(c1)nc1n2CCOC1)C1CCCCC1 | + | 1 | -1 | 2 | 27 | 0 | -22 | -9
CN1c2ccccc2C(C)(C)C12C=Nc1c(cc(N3CCOCC3)c3ccccc13)O2 (stereo not drawn) | 25 | 16 | / | / | / | / | / | /
O=C(NCc1ccccc1)c1[nH]c(C(F)(F)F)nc1-c1ccccc1 | -3 | -10 | / | / | / | / | / | /
Cn1cc(C(=O)C(=O)N2CCc3ccccc32)c2ccccc21 | -6 | 7 | 2 | -2 | -2 | / | / | /
O=C1Nc2ccccc2OCc2c1cccc2[N+](=O)[O-] | 34* | 3 | -1 | -4 | 12 | -11 | 4 | -24
O=C(c1ccc2c3c(cccc13)CC2)C1CCCN(Cc2cccnc2)C1 (stereo not drawn) | 37* | -2 | 1 | 2 | -4 | -10 | 1 | -17
Cc1ccc(NC(=O)c2cc(Cl)ccc2[N+](=O)[O-])cc1C | 3 | -3 | 0 | 3 | 17 | / | / | /
COc1cccc(CC(=O)n2nc(N)c3cc4ccc(OC)cc4nc32)c1 | 2 | 7 | 2 | 1 | 8 | / | / | /
CCOC(=O)CSc1nsc(SCC(=O)OCC)c1C#N | -2 | -2 | 1 | -1 | -1 | / | / | /
COc1cccc2cc(C(=O)Nc3ccc(F)cc3)c(=Nc3ccc(C(=O)O)cc3)oc12 | 128* | 6 | 2 | 2 | 13 | 117* | -4 | -17
CCCCNC(=O)C1(N2C(=O)c3ccccc3C2=O)CCCC1 | -2 | 2 | / | / | / | / | / | /
CCOC(=O)c1c(CC(C)C)csc1/N=C/C1C(=O)CC(C)(C)CC1=O | 48* | -4 | 2 | 3 | 0 | 8 | 10 | -9
Nc1nnc(SCc2nc3scc(-c4ccccc4)c3c(=O)[nH]2)s1 | 70* | -1 | 0 | 2 | -7 | 70* | 0 | 60*
CCOC(=O)c1noc(C)c1C(=O)Nc1cccc(F)c1 | 83* | 7 | 3 | 12 | 6 | -1 | -41 | 1
COc1ccc2cc(C(=O)Nc3ccc(Cl)cc3)sc(=O)c2c1OC | 188* | -3 | 3 | 0 | -8 | 39 | 33 | -12
O=C(c1ccc(Cl)cc1)c1cn[nH]c1-c1ccccc1O | + | 0 | 0 | 2 | 5 | -3 | 0 | 5
